# Source: the supplement of paper PMC7556523
# A number with no mark means an inactive call.
# What was measured:
# [1] = system: Sporothrix brasiliensis CBS 133006; assay: growth inhibition relative to untreated control; higher = more growth inhibition (more antifungal activity), active = 80 or more; extreme values may be limits of the assay; conditions: 1 µM; 48 h
# Outline: (§1)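 The reported figure is percent growth inhibition relative to untreated cells, from quadruplicate runs. Yeast-form cells of the reference isolates at 1 x 10^5 CFU/ml were exposed to library compounds at a final 1 μM for 48 h at 35°C in 5% CO2, and growth was assessed by microscopy and spectrophotometric readings.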
# [2] = system: Sporothrix schenckii ATCC 32286; assay: as above; conditions: 1 µM; 48 h
# Outline: as §1
SMILES,growth inhibition [1],growth inhibition [2]
COc1cccc(-n2nnnc2S(=O)(=O)Cc2ccccc2)c1,19%,6%
COc1ccc(OC)c(NCc2ccc3nc(N)nc(N)c3c2Cl)c1,93.8% (active),89.2% (active)
CCOc1ccccc1C(=O)Nc1cccc(-c2nc3ncccn3c2C)c1,6.75%,12.2%
CCc1ccc(S(=O)(=O)Nc2cc(CN3CCN(CCC(C)C)CC3)ccc2C)cc1,1.75%,21.2%
COc1cccc(-c2cc3c(Nc4cccnc4)nccc3[nH]2)c1,4%,5%
O=C(Nc1ccc(F)c(-c2nc3cc(-c4ccccc4)cnc3[nH]2)c1)N1CCCC1,12.5%,7.75%
CCn1ncc2c(NC3CCOCC3)c(CNC(=O)c3ccnn3C)c(C)nc21,4.25%,0%
c1ccc2c(c1)CN(CC1CC1)CC1(CCN(Cc3c[nH]c4cnccc34)CC1)O2,1.25%,0%
Cc1cc(OCC(=O)NCc2ccccc2)c2cc(Br)ccc2n1,10%,4%
CS(=O)(=O)Cc1nc2ccccc2oc1=O,21.8%,4.75%
CC(C)(C)CN1C(=O)C(c2ccccc2)(c2ccccc2)N=C1N,17.8%,4.25%
NS(=O)(=O)c1cncc(-c2ccc3nccc(-c4cn[nH]c4)c3n2)c1,5.5%,2%
Cc1ccc(-c2nc(CN(Cc3ccccn3)C(C)C)cs2)o1,24%,1.75%
N#Cc1nc(-c2ccccc2F)oc1NCCc1ccccc1,3.75%,0%
c1csc(-c2cnc3sc(NCC4CCOCC4)nn23)c1,19.8%,8.75%
CCc1ccc(C(NCc2nc(N)nc(N(C)C)n2)C(C)C)cc1 (stereo unspecified),0%,8.75%
N#Cc1nc(-c2ccccc2)oc1S(=O)(=O)c1ccc(Cl)cc1,48.8%,6.25%

SMILES,growth inhibition [1],growth inhibition [2]
Cc1ccccc1CN1CCC(O)(c2ccc(Cl)c(C(F)(F)F)c2)CC1,0%,0%
CC(C)(C)[C@H]1CC[C@H](CC2=C(O)C(=O)c3ccccc3C2=O)CC1,88% (active),14%
NC(=O)c1cc(Br)ccc1OCCOc1ccccc1,23.5%,1.25%
Nc1nc(N)c2c3c(sc2n1)CN(Cc1ccccc1)CC3,21.5%,11%
COc1ccc(C2=NN(C3CCCCCC3)C(=O)C2(C)C)cc1OCCCCOc1ccc(-c2nn[nH]n2)cc1,6.25%,0%
CC(C)(C)c1ccc(N[C@@H]2CCCC[C@H]2NC(=O)c2ccco2)cc1,7.25%,0.75%
CC(=O)NCC1CN(c2ccc(-c3ccc(CO)cc3)c(F)c2)C(=O)O1 (stereo unspecified),4%,13.2%
NCCCC(N)(C(=O)O)C(F)F (stereo unspecified),13.5%,17.2%
O=C(Nc1nc(-c2ccccn2)cs1)c1cncn1-c1ccccc1,17.5%,15.2%
CCCn1c(NC(=O)c2ccc3ccccc3n2)nc2ccccc21,3.5%,0%
Clc1ccc(CN2CCN(C3=NCCN3)CC2)cc1Cl,18.8%,17%
COc1cccc(-c2nc3c(N4CCCC4)cccc3n2CC2CCCN2)n1 (stereo unspecified),0%,9.5%
Nc1ncnc2c1ncn2[C@@H]1O[C@H](COS(=O)(=O)NC(=O)c2ccccc2O)[C@@H](O)[C@H]1O,5.25%,9%
CCC(Sc1nc2ccccc2o1)C(=O)Nc1nccs1 (stereo unspecified),5.75%,15.5%
Cc1nc(-c2cccc(NCc3ccccc3)c2)[nH]c1C,1.25%,10.2%
C[C@@H]1[C@H](O)[C@@H](C)/C=C/C=C/C=C/C=C/C=C/C=C/C=C/[C@H](O[C@@H]2O[C@H](C)[C@@H](O)[C@H](N)[C@@H]2O)C[C@@H]2O[C@](O)(C[C@@H](O)C[C@@H](O)[C@H](O)CC[C@@H](O)C[C@@H](O)CC(=O)O[C@H]1C)C[C@H](O)[C@H]2C(=O)O,24%,16%
